Data on 40 compounds can be found in PubChem BioAssay (Tox21).

Records with an inconclusive call do not appear. Entries that show only a call come without a potency. Unmarked numbers belong to inactive results. The source made the active and inactive calls. Calls come from the whole dose curve; as a rule, active = well fitted activation curve with a large enough effect in the repeat runs; inconclusive = weak or mixed curves; inactive = flat fitted curve, though single readings scatter.

The test is described as follows: A CellTox Green Cytotoxicity Assay to monitor cytotoxicity in HEK293 cells - 32 hour (AID 1224881). Note: nearly all actives have a fitted effect of over 40% in size. The note with it: CellTox Green fluorescence; series mostly up to 76.8 µM. An excerpt: National Center for Advancing Translational Sciences [NCATS]
NIH Chemical Genomics Center [NCGC]
U.S. Environmental Protection Agency [EPA]
National Institutes of Environmental Health Sciences [NIEHS]
National Toxicology Program [NTP]
Cell-based models are critical for drug discovery. Determining the natural cytotoxic effects resulting from test compounds is an essential research activity. A CellTox Green Cytotoxicity Assay to monitor cytotoxicity in real time of continues cell culture during 40 hours of the compound treatment was used to screen Tox21 10K library compounds in Hek293 cells. CellTox Green Cytotoxicity Assay is a nonlytic, homogeneous, biofluorescent method to measure cytotoxicity in cell culture after experimental manipulation. The assay system uses a proprietary asymmetric cyanine dye that is excluded from viable cells but preferentially stains the dead cell's DNA. […] Viable cells produce no appreciable increases in fluorescence. Therefore, the fluorescence signal produced by the binding interaction with dead cell DNA is proportional to cytotoxicity.
The mixture of Hek293 cell suspension and reagents were dispensed at 600cells/6 ul/well in 1536-well tissue culture treated black solid bottom plates using a Multidrop dispenser. After the assay plates were incubated at a 37 C/5% CO2 incubator for 5 hours, 23 nL of compounds dissolved in DMSO, positive and negative controls was transferred to the assay plate by a pintool work station. The plates were incubated at 37 C for 40 hours. The fluorescence intensity were measured at 0h, 8h, 16h, 24h, 32h and 40h time points using ViewLux plate reader during compound treatment.
In the case of `NCCCN1CCN(CCCN)CC1`, the Potency entry is “inactive”.
On the same count and under the same terms, the entry for `OCCN1CCN(CCO)CC1` is “inactive”.
Still for that read-out and setting: the entry for `CCCCC1CCC(=O)O1` (stereo not given) is “inactive”; for `C[C@@H](N)C(=O)O` it is “inactive”.
With `CCCCCCOc1ccc(N)cc1`, the Potency entry was “inactive”.
Turning to `CC(=O)OC1C2(C)CCC(C2)C1(C)C` (stereo not given), the Potency result is “inactive”.
The same measure, in the same setting: under `CCOC(=O)NCCC[Si](OCC)(OCC)OCC` stands “inactive”; under `COc1cc2c(cc1N)oc1ccccc12`, “inactive”.
Regarding `CCCCNC(=S)NCCCC`, the Potency result was “inactive”.
On the same count and under the same terms, the entry for `C=CC1CO1` (stereo not given) is “inactive”; for `O=Cc1ccc(F)c(Br)c1` it is “inactive”; for `CC1(O)CSC(C)(O)CS1` (stereo not given) it is “inactive”.
Still for that read-out and setting: the entry for `CCN(CC)C(=O)N(CC)CC` is “inactive”.
Turning to `COC(=O)c1ccc2cc(C(=O)OC)ccc2c1`, the cytotoxicity increase was 1.19% [at 15.8 µM].
Regarding `O=C(O)C(=O)Cc1c[nH]c2ccccc12`, the Potency result was “inactive”.
`CC1(C)C(=O)N(Cl)C(=O)N1Br`: the Potency entry was “inactive”.
Still for that read-out and setting: the entry for `O=C(C(Cl)Cl)N1CCOC12CCCCC2` is “inactive”.
On to `CCOc1ccc(NC(N)=O)cc1`, for which the Potency result was “inactive”.
On to `CCOC(=O)c1cc(=O)c2c(OCC(COc3cccc4oc(C(=O)OCC)cc(=O)c34)OC(=O)[C@@H](N)CCCCN)cccc2o1`, for which the Potency entry was “inactive”.
On the same count and under the same terms, the entry for `O=S(=O)(O)C(F)(F)F` is “inactive”.
The same measure, in the same setting: the entry for `CCCCN1C[C@H](O)[C@@H](O)[C@H](O)[C@H]1CO` is “inactive”; for `Nc1cccc(S(=O)(=O)O)c1` it is “inactive”.
Same read-out and setting: under `CCN(O)CC` stands “inactive”.
Turning to `C=CCCC=C`, the Potency entry is “inactive”.
Still for that read-out and setting: the entry for `CCN(CCCc1ccccc1)CCCc1ccccc1` is “inactive”; for `COc1ccc(S(=O)(=O)Nc2nnc(CC(C)C)s2)cc1` it is “inactive”; for `Cc1nc(-c2ccccn2)ncc1C(=O)Nn1cc(C)c2cc(F)ccc21` it is “inactive”.
For `O=C1CCCCCCCCCCC(=O)OCCO1`, the Potency entry is “inactive”.
For the compound `CCC(=O)Nc1ccc(O)cc1`, the Potency result was “inactive”.
On the same count and under the same terms, the entry for `CO[C@@]1(NC(=O)CSCC#N)C(=O)N2C(C(=O)O)=C(CSc3nnnn3C)CS[C@@H]21` is “inactive”.
The same measure, in the same setting: under `Cc1ccc([N+](=O)[O-])cc1Cl` stands “inactive”; under `Cc1cc2c(s1)Nc1ccccc1N=C2N1CCN(C)CC1`, “inactive”; under `CCOC(=O)[C@H](CCc1ccccc1)N[C@@H](C)C(=O)N1Cc2cc(OC)c(OC)cc2C[C@H]1C(=O)O`, “inactive”.
On to `O=C(O)CN(CCN(CC(=O)O)CC(=O)O)CCN(CC(=O)O)CC(=O)O`, for which the cytotoxicity increase was 18.1% [at 15.8 µM].
As for `CCC1(C)NC(=O)NC1=O` (stereo not given), the Potency entry was “inactive”.
Still for that read-out and setting: under `CC(=O)Oc1cc(C(C)C)c(OCCN(C)C)cc1C` stands “inactive”; under `CC(=O)OC(C)OC(C)=O`, “inactive”; under `NC/C=C/C(=O)O`, “inactive”.
For `Cc1cccc(C)c1NC(=O)CN1CCCCCC1`, the Potency entry is “inactive”.
`CCOC(=O)CS`: the Potency entry was “inactive”.
